Screening results from PubChem.
Only some compounds are listed: those with a hit (about 12% of all), similar ones and a draw of the others.
L major viab: inhibitors of Leishmania major promastigote growth; Leishmania major promastigotes, resazurin fluorescence viability; inhibition, % at 10 µM; actives 9% (n = 200,000); AID 1063; in the data active means inhibition above about 50%;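 further: promastigotes grown with compound for 44 hours at 28 °C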
Arbovirus inh: arbovirus infection inhibition; actives 0.37% (n = 200,000); arbovirus infection cell-based antiviral screen; inhibition, % at 10 µM; in the data active means inhibition above about 30%
WT yeast gro inh: growth inhibition of WT yeast, mitochondrial fusion screen | AID 1362 | actives 2.1% (n = 190,000) | mitochondrial fusion phenotypic screen, WT strain | inhibition, % at 10 µM; in the data active means inhibition above about 58%; tested in S. cerevisiae
CHOP inhibitor: inhibitors of CHOP induction in ER stress response. CHO-K1 CHOP-promoter luciferase, tunicamycin-induced, 15-18 h. inhibition, % at 10 µM. actives 3.8% (n = 220,000). AID 2732;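 active means compounds that reduced the stress-induced luciferase reporter signal by more than about 70% of percent inhibition, limit read from the data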;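 further: 0% = tunicamycin plus vehicle and 100% = wells without tunicamycin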
The depositor's hits bear a star; . = no result shown.

SMILES	L major viab	Arbovirus inh	WT yeast gro inh	CHOP inhibitor
Nc1c(Cl)ncnc1N/N=C/c1ccnc2ccccc12	-1	-15	-7	-8
CC(=O)Oc1cc2c3c(c1)/C(=C1/SC(=S)NC1=O)C(=O)N3C(C)(C)C=C2C	.	.	.	6
O=C(c1nc2ncccn2n1)N1CCc2ccccc2C1	91*	11	-3	-9
CCOc1ccc2nc(NCCNC(=O)Nc3ccccc3)c(C#N)cc2c1	9	-3	8	83*
CC(C)C(=O)N1CCN(c2ccccc2NC(=O)c2cc([N+](=O)[O-])ccc2N2CCOCC2)CC1	0	-3	-1	-25
COc1cc(OC)cc(C(=O)Nc2nnc(NC(=S)Nc3ccccc3)s2)c1	55*	-12	27	108*
Cc1ccc2[nH]c(=O)c(-c3noc(CC(C)C)n3)cc2c1	.	.	.	11
CCOc1ccc(OCCOCCOc2c(Cl)cccc2Cl)cc1	60*	.	.	.
Cc1onc(-c2c(F)cccc2Cl)c1C(=O)NNC(=O)C1CCN(Cc2ccccc2)CC1	0	5	-9	4
COc1ccccc1N1CCN(C(=O)c2ccc(Cn3c(=O)[nH]c4ccsc4c3=O)cc2)CC1	.	.	.	15
O=C(Nc1ccc2c(c1)OCO2)N1CCN(c2ccccc2Cl)CC1	80*	-14	-23	-13
Cc1cc(C)cc(C(=O)NCC(=O)OCC(=O)NCc2ccco2)c1	11	13	-2	-15
Cc1cccc(NC(=O)c2cc([N+](=O)[O-])ccc2NC2CCCCC2)c1	23	2	31	73*
Cc1ccccc1CC1(CO)CCCN(C(=O)CCCN2CCCCC2=O)C1 (centres undefined)	-5	3	6	18
CC(C)c1ccc(C2=C(O)c3ccccc3C(=O)C2=O)cc1	-5	33*	-4	-19
COc1cccc2c3c(c(C)nc12)CCN3c1ccccc1	78*	-6	11	-10
Cc1ccc(F)cc1NC(=O)CSc1ncccn1	5	8	-1	7
Cc1ccc(S(=O)(=O)NCC(=O)OCc2csc(-c3ccccc3)n2)cc1	41	3	1	49
CCOC(=O)C1CN(S(=O)(=O)c2cccc(C(F)(F)F)c2)c2cc(CC(=O)OC)ccc2O1 (centres undefined)	-2	2	5	25
S=C(NNc1ccnc2cc(Cl)ccc12)Nc1ccc(Cl)cc1Cl	.	.	.	96*
Cc1ccc(S(=O)(=O)N2CCCCC2)cc1NC(=O)CN1C(=O)CN(C)C1=O	-4	-4	-4	86*
CCCC(C(=O)NCc1ccco1)N(C(=O)CNS(=O)(=O)c1ccc(Cl)cc1)C1CCCC1 (centres undefined)	67*	-32	7	67
Clc1ccc(/C=N/N2CCCCC2)cc1	.	.	.	-32
CC(C)c1nc(SCC(=O)N2CCN(c3ccccc3)CC2)c2c(=O)n(C)c(=O)n(C)c2n1	25	-10	46	70*
O=[N+]([O-])c1cc(Cl)ccc1N1CCCCC1	2	7	0	7
SMILES	L major viab	Arbovirus inh	WT yeast gro inh	CHOP inhibitor
CC1(C)NC(=O)N(CCOCCOc2ccccc2-c2ccccc2)C1=O	-1	2	6	-3
CCn1c(CSc2nc3ccccc3s2)nnc1SCC(=O)c1ccc(O)cc1O	-3	9	-7	41
CCCn1c(N)c(C(=O)CN2CCc3ccccc3C2)c(=O)n(C)c1=O	-6	6	-2	11
CSc1nc(N)c2c(C)c(C)sc2n1	-4	5	6	10
O=C(O)c1c2c(nc3ccc(S(=O)(=O)N4CCC(C(=O)NC5CCCCCC5)CC4)cc13)CCCC2	9	-2	0	5
Cc1cccc(OCC(=O)Nc2ccc3c(C)cc(=O)oc3c2)c1	-1	-6	-1	92*
CCC(C)(C)n1nnnc1C(c1cccnc1)N1CCCC(C)C1 (centres undefined)	87*	10	3	5
CCN(CC)CC#CCC(C)(c1ccccc1)c1ccccc1	94*	5	49	37
O=C(O)c1ccc(COc2ccccc2/C=C2\NC(=O)N(Cc3ccccc3F)C2=O)cc1	-3	-4	-9	0
O=C(c1cccs1)N1N=C(c2ccccc2)CC1c1ccc(O)cc1 (centres undefined)	-3	-16	56	41
CC1(C)CC(=O)C2=C(C1)OC(N)=C(C#N)C2c1cn(-c2ccccc2)nc1-c1ccc(F)cc1 (centres undefined)	66*	8	-1	1
CC1CCCN(C(=O)c2cccc(S(=O)(=O)Nc3cc(C(F)(F)F)ccc3Cl)c2)C1 (centres undefined)	-5	42*	26	3
Clc1nc(-c2ccccc2)cc(-c2ccc(Br)cc2)n1	-3	.	.	.
C/C(=N/N=C1/NC(=O)CC(C(=O)O)S1)c1ccccc1 (centres undefined)	-5	-1	-3	-5
Brc1cccc(OCCSc2ncccn2)c1	-1	-6	15	-15
COC(=O)c1cc2c(ccn2-c2ccc(F)cc2)n1C(C)C	0	8	0	2
Cc1ccccc1NC(=S)NCc1ccc2[nH]c3c(c2c1)CCCC3	33	-34	79*	26
Cc1cccc(-n2ncc3c(N4CCC(C)CC4)ncnc32)c1	2	-1	41	73*
O=C1NC(=O)/C(=C\c2ccc(Oc3ccc([N+](=O)[O-])cn3)cc2)S1	2	33*	15	42
CCOc1cc(C(=O)N/N=C/C2CC=CCC2)cc(OCC)c1OCC (centres undefined)	-5	-7	-16	26
Cc1[nH]nc2c1C(c1ccsc1)C1=C(CC(C)(C)CC1=O)N2 (centres undefined)	19	4	1	4
COc1ccc(Br)c(OC)c1C(=O)NC(=O)Nc1nc(C)cc(C)n1	.	.	.	11
CC(C)C(=O)Nc1cccc(C(=O)Nc2nnc(C(C)C)s2)c1	53*	0	3	-14
COCCCNC(=O)c1oc2ccc(S(=O)(=O)N(C)C3CCCCC3)cc2c1C	97*	-7	-6	5
COc1cccc(CN2CCCN(S(=O)(=O)c3ccc(Br)cc3)CC2)c1	93*	6	26	32
SMILES	L major viab	Arbovirus inh	WT yeast gro inh	CHOP inhibitor
CCC(c1nnnn1C(C)(C)C)N1CCN(c2cc(Cl)ccc2C)CC1 (centres undefined)	1	2	73*	60
O=C(NCc1cccnc1)c1cccs1	-5	1	0	17
Cc1cc(C)cc(NC(=O)N2CCC(c3nc4ccccc4o3)CC2)c1	12	-13	5	74*
COc1ccc(C2CC(c3cccs3)=NN2C(=O)c2ccc(Br)o2)cc1 (centres undefined)	1	0	64*	3
COc1ccc(NC(=O)COC(=O)c2c3c(nc4ccccc24)CCCC3)cc1Cl	23	3	63*	65
C=CCSc1nc2ccccc2c(=O)n1Cc1ccccc1	7	1	24	87*
Cc1c(C(=O)Nc2ccc3c(c2)OCCO3)sc2nc(-c3ccccc3)cn12	56*	-21	20	55
O=C(Nc1ccc(Cl)c(C(F)(F)F)c1)NC1CC2CCCC(C1)N2C1CC1 (centres undefined)	60*	.	.	.
Cc1cc(C)cc(NC(=S)N(Cc2ccc(Br)cc2)Cc2ccc(C(=O)O)cc2)c1	3	-16	79*	12
Cc1ccc2nc(/C(C#N)=C\c3ccc([N+](=O)[O-])o3)[nH]c2c1	100*	-37	4	-15
CN(Cc1ccccc1)c1nc2c(c(=O)n(C)c(=O)n2C)n1CCSc1ncccn1	-2	11	11	-15
CCN=C1S/C(=C\c2cn(C(C)=O)nc2-c2ccccc2)C(=O)N1CC	26	-14	11	71*
